Many of the other results were omitted from the sample, so hits are more common in it than they were.
nsP2pro inh – inhibitors of chikungunya virus nsP2 protease; Q8JUX6; FRET peptide cleavage, nsP2pro, fluorescence 1 h; Potency, µM (titrated, usually from 24.9 µM), most hits filed as inhibitors; 1.1% of 31,000 active; AID 1964107; note: nearly all actives have a fitted effect of over 60% in size
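Enzyme 150 nM, substrate 2.5 uM (both final); Tris-HCl 10 mM pH 8.0 + 0.01% Tween 20; cpd up to 25 uM, 7 pts; 15 min preinc., 1 h RT; fluorescence ex 525/em 598.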
CHIKV nsP2 cell – inhibits CHIKV nsP2 protease in cells; shares compounds with nsP2pro inh; cell-based CHIKV nsP2 protease reporter assay; 10% of 450 active; AID 1964100; Potency, µM (series often up to 51.1 µM), usual class: inhibitors; note: nearly all actives have a fitted effect of over 70% in size
Target sequence (Q8JUX6 220-798 limits assumed): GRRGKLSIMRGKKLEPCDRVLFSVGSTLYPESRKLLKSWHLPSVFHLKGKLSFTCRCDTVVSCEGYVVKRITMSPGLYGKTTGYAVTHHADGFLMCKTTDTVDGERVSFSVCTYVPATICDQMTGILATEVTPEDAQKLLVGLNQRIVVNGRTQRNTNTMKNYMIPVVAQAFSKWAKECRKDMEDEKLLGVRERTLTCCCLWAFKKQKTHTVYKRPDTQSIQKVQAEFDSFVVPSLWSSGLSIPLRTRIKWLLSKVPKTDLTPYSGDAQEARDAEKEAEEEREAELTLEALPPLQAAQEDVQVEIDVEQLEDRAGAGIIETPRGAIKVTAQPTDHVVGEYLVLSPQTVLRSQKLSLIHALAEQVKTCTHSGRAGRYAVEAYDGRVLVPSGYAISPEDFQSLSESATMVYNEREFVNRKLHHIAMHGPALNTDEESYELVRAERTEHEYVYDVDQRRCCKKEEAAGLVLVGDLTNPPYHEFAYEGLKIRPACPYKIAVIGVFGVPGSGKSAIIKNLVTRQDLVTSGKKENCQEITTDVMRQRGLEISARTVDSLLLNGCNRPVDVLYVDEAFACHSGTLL
NSP2 full ctr – inhibits full-length CHIKV NSP2 enzyme | Potency, µM (top dose mostly 50.7 µM), usual class: inhibitors | shares compounds with nsP2pro inh | 39% of 410 active | Full-length CHIKV NSP2 protease enzymatic counterscreen; note: nearly all actives have a fitted effect of over 65% in size
Furin counterscr – selectivity counter-screen for CHIKV nsP2 protease inhibitors: human furin; shares compounds with nsP2pro inh; Recombinant human furin enzymatic counterscreen, fluorogenic substrate; Potency, µM (titrated, usually from 50.6 µM), hits mostly inhibitors; 6% of 410 active; AID 1964102
nsP2 NS23 pep – nsP2pro inhibition on native NS2/3 peptide substrate. 34% of 410 active. Purified CHIKV nsP2 protease, endogenous NS2/3 peptide cleavage. AID 1964103. Potency, µM (series often up to 51 µM), hits mostly inhibitors. shares compounds with nsP2pro inh; note: nearly all actives have a fitted effect of over 55% in size
Papain counter – inhibits papain in a CHIKV nsP2 protease selectivity counterscreen; shares compounds with nsP2pro inh; purified papain protease activity, enzymatic inhibition; Potency, µM (highest dose often 51 µM), actives largely listed as inhibitors; 5% of 410 active
nsP2pro confirm – CHIKV nsP2 protease inhibition, confirmatory qHTS; shares compounds with nsP2pro inh; CHIKV nsP2 protease enzymatic activity, qHTS; Potency, µM (series often up to 25.5 µM), actives largely listed as inhibitors; 43% of 410 active; note: nearly all actives have a fitted effect of over 75% in size
HCV NS3 4A cs – inhibits HCV NS3/4A protease in an nsP2pro selectivity counterscreen; AID 1964106; 20% of 410 active; Potency, µM (titrated, usually from 50.9 µM), usual class: inhibitors; HCV NS3/4A protease biochemical counterscreen; shares compounds with nsP2pro inh; note: nearly all actives have a fitted effect of over 55% in size
Large screens that a line does not name were inactive (follow-up assays come after a bar, where shown). Calls come from the whole dose curve.

C=C1CC2C(C)(CCC(=O)O)C(C(C)(C)O)CCC2(C)C2(C(=O)OC)C(=O)C(C)(O)C(=O)C12C (centres undefined)	none
O=S(=O)(Nc1ccccc1)c1ccc(NCc2cccc(Cl)c2O)cc1	none
Cc1cc(F)ccc1S(=O)(=O)Nc1cc2c(C(=O)O)c(C)oc2c2ccccc12	none
c1c(C2CC2)nnn1C1CNC1	nsP2pro inh 8.91µM | CHIKV nsP2 cell inactive | NSP2 full ctr inactive | Furin counterscr inactive | nsP2 NS23 pep inconclusive | Papain counter inactive | nsP2pro confirm inconclusive | HCV NS3 4A cs inconclusive
COC(=O)c1ccc(O)c2ncc(-c3ccc(C(=O)NCCCN(C)C)cc3)cc12	none
COC(=O)N[C@H](C(=O)N1CCC[C@H]1C(=O)Nc1ccc([C@@H]2CC[C@@H](c3ccc(NC(=O)[C@@H]4CCCN4C(=O)[C@@H](NC(=O)OC)C(C)C)cc3)N2c2ccc(C(C)(C)C)cc2)cc1)C(C)C	none
CCOC(=O)c1c(NC(=O)CCCOc2ccc(C(C)(C)C)cc2)sc2c1CCCC2	none
Cc1ccccc1-c1nc(Cn2ccnc2C(C)C)c(C)o1	none
Cc1ccccc1C(=O)Nc1ccc2c(c1)CCCN2C(=O)c1cccs1	none
C[C@H]1[C@H](OC(=O)CCC(=O)O)O[C@@H]2O[C@@]3(C)CC[C@H]4[C@H](C)CC[C@@H]1[C@@]24OO3	none
COC(=O)c1ccc(Cn2nnc3sc4c(c3c2=O)CCCC4)cc1	none
CC1(C)CCCC2(C)c3c4c(c(=O)oc(=O)c3=CCC12)=CCC1C(C)(C)CCCC41C (centres undefined)	none
c1cc2c(cc1CNc1ccc(N3CCCCC3)cc1)OCO2	none
COc1ccc(Cl)cc1CNCCSc1nnnn1-c1ccccc1	none
O=C1NC2(CN(C(=O)c3ccccc3)C2)Oc2ccccc21	none
CNC(=O)c1cccc(-c2cnc(Nc3ccc(Cl)cn3)c3c2CCO3)c1	none
CCCn1ccnc1CN1CCCC12CCN(c1ccc(C(F)(F)F)cn1)CC2	none
CCNC(=O)c1ccc(-c2ccc3ncnc(NCc4ccc(C)o4)c3c2)o1	none
O=C(/C=C/c1ccco1)Nc1ccc(F)cc1	nsP2pro inh 6.31µM | CHIKV nsP2 cell inactive
CC1=C2C3OC(=O)C(C)C3(O)CCC2(C)CCC1 (centres undefined)	none
O=C(NCCN1C(=O)C2(CCCCC2)C1c1ccccc1)NCc1ccccc1 (centres undefined)	none
O=C(Nc1ccc2c(N3CCOCC3)ncnc2c1)c1cccc(Cl)c1	none
C[C@H](O)[C@H](O)[C@@H](O)[C@@H](O)C=O	none
CCOc1ccc(CCNC(=O)C2=C(C)OCCO2)cc1OCC	none
CC1=C2CC(=O)C(C)CC/C=C(\C)CC2(O)OC1=O (centres undefined)	none
Cc1oc2c(c1C(=O)N1CCOCC1)CN(Cc1cccnc1)CC2	none
CN1C(C(=O)Nc2ccc(OC(F)(F)F)cc2)=CC(c2cccs2)=NS1(=O)=O	none
CC(C)c1cc(C(=O)N[C@@H]2COCC[C@@H]2Oc2cccc(F)c2)nc(N)n1	none
COc1cccc(C(=O)N(C)Cc2ccccc2C(F)(F)F)c1	none
COc1ccc(CNc2nc(-c3ccco3)nn2S(=O)(=O)c2ccc3ccccc3c2)cc1OC	nsP2pro inh inconclusive | CHIKV nsP2 cell inactive
O=C(c1cc(-c2ccco2)[nH]n1)N1CCSC(c2cc(F)ccc2F)CC1 (centres undefined)	nsP2pro inh 3.2µM | CHIKV nsP2 cell inactive | NSP2 full ctr 5.8µM | Furin counterscr inactive | nsP2 NS23 pep inconclusive | Papain counter inactive | nsP2pro confirm 9µM | HCV NS3 4A cs 16µM
CC(=O)OC1C(O)C2C(C)C3=CC(=O)OC3(O)CC2C2(C)CCCC(C)(CO)C12 (centres undefined)	none
O=C(C1CCCN1[S+](=O)([O-])c1cccc(C(F)(F)F)c1)N1CCC(N2CCCC2=O)CC1 (centres undefined)	none
Cc1cccc(C(=O)Nc2ccc(N3CC=C(c4ccccc4C)CC3)c(C(=O)O)c2)c1	nsP2pro inh 9.53µM | CHIKV nsP2 cell inactive | NSP2 full ctr 2.06µM | Furin counterscr inconclusive | nsP2 NS23 pep 7.3µM | Papain counter inactive | nsP2pro confirm 5.04µM | HCV NS3 4A cs 1.63µM
COc1ccc(-c2cccc(C(=O)NC3CCOCC3)c2)nn1	none
CC(C)(C)OC(=O)N1CCN(c2ccc(NCc3ccc(-c4cc(C(F)(F)F)cc(C(F)(F)F)c4)o3)cc2)CC1	none
CC(=O)OC1CC(O)C(C)(C)C2CC(OC(C)=O)C3(C)C(CCC4(C)C(c5ccoc5)C(=O)C5OC543)C12C (centres undefined)	none
CC/C=C/C(O)C(O)C1=C(C)C(=O)C2(O1)C(=O)NC(OC)(C(=O)c1ccccc1)C2O (centres undefined)	none
CCC[C@@H](C(=O)O)N1C(=O)[C@H]2C[C@@H]3CCCC[C@@H]3N2C(=O)[C@@H]1C	none
CCCCc1nc2cc(/C=C/C(=O)NO)ccc2n1CCN(CC)CC	none
Cc1cc(C)nc(NC(=S)N2CCN(c3ccc4ccccc4n3)CC2)c1	none
Clc1ccccc1CSc1nnc(C2CCNCC2)o1	none
CNc1ncc(-c2ccc3c(=O)c(C(=O)O)cn(C4CC4)c3c2C)cc1C	none
CC(=O)c1ccc(N2CCN(c3ccc(NC(=O)c4ccc(F)cc4)cc3C(=O)O)CC2)cc1	none
COc1cc(CC2COC(c3ccc(OC4OC(CO)C(O)C(O)C4O)c(OC)c3)C2CO)ccc1O (centres undefined)	none
CCNC(=O)c1ccc(-c2ccc3ncnc(NCCc4cnc[nH]4)c3c2)o1	none
COc1ccccc1C(=O)N1CCC(Cc2nncn2-c2ccccc2)CC1	none

Compound activity (PubChem BioAssay)
